PubChem BioAssay (NCATS)
Records with an inconclusive call do not appear. The source made the active and inactive calls. Unless noted, the call rests on the fitted dose curve; in most records, active means well fitted curve in the direction sought with a large enough effect; inconclusive means small, poorly fitted or top-dose-only effect, or another doubt; inactive means no such curve, though single readings can be large; an effect the other way counts as inactive or inconclusive.

Assays:
[1] = target: M-phase phosphoprotein 8 (Homo sapiens) (UniProt Q99549); assay: qHTS Validation Assay for Inhibitors for MPP8 Chromodomain Interactions with Methylated Histone Tails (AID 488949);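 further: AlphaScreen signal from MPP8 chromodomain bound to biotinylated H3K9me3 peptide; top concentration of the series differs between compounds; on the % scale 0 is the no-effect control and ±100 the full control effect; nearly all actives have a fitted effect of over 55% in size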
Chain of M-phase phosphoprotein 8 (Homo sapiens) (Q99549 whole entry, looked up): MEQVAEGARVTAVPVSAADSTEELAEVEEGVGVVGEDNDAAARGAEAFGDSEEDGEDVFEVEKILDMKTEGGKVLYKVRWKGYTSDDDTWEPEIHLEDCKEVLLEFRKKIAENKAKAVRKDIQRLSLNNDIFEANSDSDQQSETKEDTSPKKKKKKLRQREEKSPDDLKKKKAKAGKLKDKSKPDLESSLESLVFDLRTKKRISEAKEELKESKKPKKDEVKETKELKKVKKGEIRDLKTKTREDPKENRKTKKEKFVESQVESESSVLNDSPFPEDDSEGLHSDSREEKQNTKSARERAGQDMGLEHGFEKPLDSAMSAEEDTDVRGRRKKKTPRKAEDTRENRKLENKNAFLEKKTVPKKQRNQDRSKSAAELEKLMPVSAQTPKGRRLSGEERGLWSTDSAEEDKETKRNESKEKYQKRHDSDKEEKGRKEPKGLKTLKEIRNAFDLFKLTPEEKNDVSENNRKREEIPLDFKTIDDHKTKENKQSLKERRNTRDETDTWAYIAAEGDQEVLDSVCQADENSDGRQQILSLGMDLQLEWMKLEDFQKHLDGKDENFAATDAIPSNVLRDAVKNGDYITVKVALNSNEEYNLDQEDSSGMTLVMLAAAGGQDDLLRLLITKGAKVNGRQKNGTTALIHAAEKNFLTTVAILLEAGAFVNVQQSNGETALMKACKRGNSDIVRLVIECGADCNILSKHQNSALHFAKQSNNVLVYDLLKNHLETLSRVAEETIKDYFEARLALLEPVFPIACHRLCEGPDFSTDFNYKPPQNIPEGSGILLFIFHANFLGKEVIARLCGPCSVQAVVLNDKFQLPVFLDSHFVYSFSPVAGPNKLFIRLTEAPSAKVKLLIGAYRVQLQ
Outline: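 Disruption of the preformed MPP8–trimethyl-H3K9 peptide complex (both 50 nM, 30 min, RT) is measured after 30 min compound exposure, using AlphaScreen proximity beads; aurintricarboxylic acid titration serves as plate control.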

[2] = target: Chromobox protein homolog 1 (Homo sapiens) (UniProt P83916); assay: qHTS Validation Assay for Inhibitors of HP1-beta Chromodomain Interactions with Methylated Histone Tails (AID 488953);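 further: loss of AlphaScreen luminescence from HP1-beta binding biotinylated H3K9me3 peptide; series mostly up to about 110 µM; on the % scale 0 is the no-effect control and ±100 the full control effect; nearly all actives have a fitted effect of over 50% in size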
Chain of Chromobox protein homolog 1 (Homo sapiens) (P83916 whole entry, looked up): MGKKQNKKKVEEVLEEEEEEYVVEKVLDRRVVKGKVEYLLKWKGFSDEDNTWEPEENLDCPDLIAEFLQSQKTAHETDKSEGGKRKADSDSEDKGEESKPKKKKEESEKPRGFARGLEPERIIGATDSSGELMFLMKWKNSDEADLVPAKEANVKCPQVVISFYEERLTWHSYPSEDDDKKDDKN
Outline: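 HP1-beta (50 nM) preformed 30 min with biotinylated H3(1-18)K9me3 peptide (50 nM) in PBS pH 7.4, 0.01% Tween-20. Compounds added for 30 min at room temperature. Complex disruption read by AlphaScreen with streptavidin donor/nickel chelate acceptor beads (10 ug/mL each).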

[3] = target: Transient receptor potential cation channel subfamily V member 1 (Homo sapiens) (UniProt Q8NER1); assay: HTS Assay for Compounds that Act as Enhancers of the Vanilloid Receptor 1 (AID 488979); further: 0% is about no effect
Outline: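 TRPV1 cells loaded with Fluo-8 calcium dye; compound added and Ca2+ signal (ex 480/em 520 nm) followed 3 min, then capsaicin at EC20 added and read 2 more min to detect enhancement.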

[4] = target: Thyrotropin receptor (Homo sapiens) (UniProt P16473); assay: qHTS Assay for Antagonists of the Thyroid Stimulating Hormone Receptor (AID 488980); further: series mostly up to about 58 µM; 0% is about no effect
Outline: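 Cells expressing human TSHR (HEK293) are dispensed in HBSS/HEPES containing 70 uM RO 20-1724, compound is added, then TSH at EC80 (4 nM final). Antibody in lysis buffer follows, 30 minutes at room temperature before HTRF detection.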

[5] = target: D(1A) dopamine receptor (Homo sapiens) (UniProt P21728); assay: HTS Assay for Allosteric Agonists of the Human D1 Dopamine Receptor: Primary Screen for Agonists (AID 488981); further: 0% is about no effect
Chain of D(1A) dopamine receptor (Homo sapiens) (P21728 whole entry, looked up): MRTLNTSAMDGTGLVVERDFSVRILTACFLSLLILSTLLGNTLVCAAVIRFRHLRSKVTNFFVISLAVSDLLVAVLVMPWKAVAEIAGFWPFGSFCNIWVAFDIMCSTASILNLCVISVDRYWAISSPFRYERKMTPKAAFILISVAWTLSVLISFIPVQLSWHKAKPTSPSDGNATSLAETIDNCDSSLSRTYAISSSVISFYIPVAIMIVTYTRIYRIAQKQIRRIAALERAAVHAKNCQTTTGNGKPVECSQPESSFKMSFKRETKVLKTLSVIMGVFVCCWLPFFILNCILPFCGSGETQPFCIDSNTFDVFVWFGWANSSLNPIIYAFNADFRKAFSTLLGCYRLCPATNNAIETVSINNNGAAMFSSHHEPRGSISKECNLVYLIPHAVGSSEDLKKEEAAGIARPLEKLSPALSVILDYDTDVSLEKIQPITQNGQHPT
Outline: (§1)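 Tetracycline-induced HEK293 Trex D1 cells with forced coupling to calcium, loaded with no-wash calcium dye; kinetic fluorescence read 180 s after compound addition for agonism, then a further 180 s after an EC20 dopamine challenge for potentiation.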

[6] = target: D(1A) dopamine receptor (Homo sapiens) (UniProt P21728); assay: HTS Assay for Allosteric Agonists of the Human D1 Dopamine Receptor: Primary Screen for Potentiators (AID 488982); further: 0% is about no effect
Outline: as §1

[7] = target: D(1A) dopamine receptor (Homo sapiens) (UniProt P21728); assay: HTS Assay for Allosteric Agonists of the Human D1 Dopamine Receptor: Primary Screen for Antagonists (AID 488983);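 further: calcium flux response to an EC80 dopamine challenge measured with no-wash dye; nearly all actives have a fitted effect of over 65% in size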; further: potency means the concentration at half of the fitted maximal effect
Outline: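 Tetracycline-induced HEK293 T-REx D1 line, force-coupled to calcium flux, read with no-wash calcium dye. Compound added after 10 s baseline, read 180 s for agonism, then EC80 dopamine added and read a further 180 s.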

[8] = target: ATP-dependent 6-phosphofructokinase (Trypanosoma brucei brucei) (UniProt O15648); assay: qHTS Assay to Find Inhibitors of T. brucei phosphofructokinase: hit validation (AID 492961);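 further: luminescence reports ADP formed as PFK phosphorylates fructose-6-phosphate with ATP; series mostly up to about 51 µM; on the % scale 0 is the no-effect control and ±100 the full control effect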
Chain of ATP-dependent 6-phosphofructokinase (Trypanosoma brucei brucei) (O15648 whole entry, looked up): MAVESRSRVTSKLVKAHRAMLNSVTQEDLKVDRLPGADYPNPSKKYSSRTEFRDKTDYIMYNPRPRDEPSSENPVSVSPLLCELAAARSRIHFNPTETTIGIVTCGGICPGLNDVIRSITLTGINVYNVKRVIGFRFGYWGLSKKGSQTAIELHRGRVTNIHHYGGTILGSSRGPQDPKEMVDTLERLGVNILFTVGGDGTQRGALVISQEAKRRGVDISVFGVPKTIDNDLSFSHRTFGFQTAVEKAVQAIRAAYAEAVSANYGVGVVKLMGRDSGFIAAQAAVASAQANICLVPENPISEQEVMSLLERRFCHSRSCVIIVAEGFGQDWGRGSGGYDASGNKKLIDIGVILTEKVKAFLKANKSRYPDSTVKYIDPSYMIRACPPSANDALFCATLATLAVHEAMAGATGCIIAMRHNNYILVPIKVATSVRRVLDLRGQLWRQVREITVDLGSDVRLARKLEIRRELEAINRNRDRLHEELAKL
Outline: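 Inhibition of parasite PFK is measured as reduced ADP formation, quantified via luciferase after ATP depletion. Assay used 0.1 mM ATP, 0.5 mM F6P, 1.25 nM enzyme, 45 min incubation.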

[9] = target: ATPase family AAA domain-containing protein 5 (Homo sapiens) (UniProt Q96QE3); assay: Validation screen for small molecules that inhibit ELG1-dependent DNA repair in human embryonic kidney (HEK293T) cells expressing luciferase-tagged ELG1 (AID 493107);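 further: cells co-treated with the DNA-damaging agent 5-fluorouridine alongside compound; series mostly up to about 46 µM; on the % scale 0 is the no-effect control and ±100 the full control effect; inhibitors lower the ELG1-luciferase luminescence signal; nearly all actives have a fitted effect of over 70% in size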
Chain of ATPase family AAA domain-containing protein 5 (Homo sapiens) (Q96QE3 whole entry, looked up, the tested form may be a part): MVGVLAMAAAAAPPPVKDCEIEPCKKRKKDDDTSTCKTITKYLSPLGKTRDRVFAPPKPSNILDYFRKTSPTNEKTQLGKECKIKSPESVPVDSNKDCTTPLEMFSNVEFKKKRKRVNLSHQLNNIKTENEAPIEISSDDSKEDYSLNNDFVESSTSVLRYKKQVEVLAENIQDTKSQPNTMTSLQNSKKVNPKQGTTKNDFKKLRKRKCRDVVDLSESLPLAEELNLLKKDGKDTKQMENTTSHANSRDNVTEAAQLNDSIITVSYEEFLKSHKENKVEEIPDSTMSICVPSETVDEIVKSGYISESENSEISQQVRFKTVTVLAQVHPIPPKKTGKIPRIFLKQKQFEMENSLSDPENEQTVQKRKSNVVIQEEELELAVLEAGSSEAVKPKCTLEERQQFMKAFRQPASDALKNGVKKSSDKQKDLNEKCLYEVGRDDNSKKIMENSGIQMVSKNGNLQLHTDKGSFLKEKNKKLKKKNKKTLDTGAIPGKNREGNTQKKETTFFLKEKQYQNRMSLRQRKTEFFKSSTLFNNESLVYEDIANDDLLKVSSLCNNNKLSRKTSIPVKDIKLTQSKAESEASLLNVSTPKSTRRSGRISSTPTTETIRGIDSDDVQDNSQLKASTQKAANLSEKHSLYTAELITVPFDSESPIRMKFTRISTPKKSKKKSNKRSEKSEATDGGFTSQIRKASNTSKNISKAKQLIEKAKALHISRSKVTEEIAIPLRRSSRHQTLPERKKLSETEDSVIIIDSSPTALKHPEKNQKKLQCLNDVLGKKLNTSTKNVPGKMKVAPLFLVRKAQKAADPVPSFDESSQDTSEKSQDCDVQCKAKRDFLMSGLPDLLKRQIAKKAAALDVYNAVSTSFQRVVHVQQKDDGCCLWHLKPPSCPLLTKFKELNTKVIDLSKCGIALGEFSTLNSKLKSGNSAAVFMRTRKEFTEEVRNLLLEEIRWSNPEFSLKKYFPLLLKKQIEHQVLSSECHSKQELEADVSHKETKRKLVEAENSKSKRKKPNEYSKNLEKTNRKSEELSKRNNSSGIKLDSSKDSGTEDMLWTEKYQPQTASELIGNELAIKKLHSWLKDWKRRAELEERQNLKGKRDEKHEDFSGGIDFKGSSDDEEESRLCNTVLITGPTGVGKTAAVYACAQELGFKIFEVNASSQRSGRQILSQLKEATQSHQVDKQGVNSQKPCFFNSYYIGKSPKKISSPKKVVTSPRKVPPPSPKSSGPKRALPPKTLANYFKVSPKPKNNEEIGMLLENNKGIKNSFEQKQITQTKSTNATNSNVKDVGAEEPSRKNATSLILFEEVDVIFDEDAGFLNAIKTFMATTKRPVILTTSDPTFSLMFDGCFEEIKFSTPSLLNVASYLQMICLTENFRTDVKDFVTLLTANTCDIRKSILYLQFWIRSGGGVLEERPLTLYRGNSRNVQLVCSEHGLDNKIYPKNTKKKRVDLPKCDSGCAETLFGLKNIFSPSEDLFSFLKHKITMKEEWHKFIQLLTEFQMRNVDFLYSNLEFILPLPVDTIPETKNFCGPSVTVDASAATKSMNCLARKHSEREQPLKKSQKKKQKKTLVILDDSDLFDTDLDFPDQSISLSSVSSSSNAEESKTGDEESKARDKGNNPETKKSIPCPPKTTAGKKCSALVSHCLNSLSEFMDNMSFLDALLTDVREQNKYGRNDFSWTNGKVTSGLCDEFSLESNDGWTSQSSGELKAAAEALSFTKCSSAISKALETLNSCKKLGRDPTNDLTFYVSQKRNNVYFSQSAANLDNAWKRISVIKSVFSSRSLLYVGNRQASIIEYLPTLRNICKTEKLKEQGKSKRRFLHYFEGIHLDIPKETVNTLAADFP
Outline: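 HEK293T cells expressing luciferase-tagged ELG1, 2,000 per well, treated with 5-fluorouridine plus compound for 16 h at 37 C. ONE-Glo luminescence after 30 min at room temperature reports ELG1 reporter level.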

[10] = target: Thyrotropin-releasing hormone receptor (Homo sapiens) (UniProt P34981); assay: qHTS for Small Molecule Agonists and Allosteric Enhancers of Human TRH Receptor: Validation Screen for Agonists (AID 493127;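 active means calcium activation more than 3 SD above the typical response in the agonist read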; further: 0% is about no effect); conditions: TRH receptor agonist cell assay; at 2 µM; stronger effect = higher value
Outline: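 TRHR cells loaded with fluo-8 calcium dye; FDSS kinetic fluorescence (Ex 480/Em 530) read at 1 s/cycle after 23 nL compound addition. Agonist-mode calcium response recorded before the 10 nM TRH (EC20) addition.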

[11] = Nrf2 qHTS screen for inhibitors: Validation (AID 493153; active means well fitted inhibition curve with a large enough effect in the main read-out, with a control signal flat, not every such curve was filed as active); conditions: viability change: measured here: cytotoxicity max response
Outline: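 A549 cells carrying ARE-firefly luciferase reporter, 5000 cells/well in 5% FBS OPTI-MEM, treated with compound over a concentration series for 18-24 h at 37 C. Luciferase luminescence gave Nrf2 activity; CellTiter-Fluor fluorescence gave viability.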

[12] = qHTS for Inhibitors of Cell Surface uPA Generation: Validation Assay (AID 493164); further: 0% is about no effect
Outline: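 RAW 264.7 cells (4000/well) were plated overnight, then exposed for 18 h at 37 C, 5% CO2 to compounds in a 7-point 1:5 titration (2.45 nM–38.3 uM final). Intracellular ATP was read by ATP-Lite luminescence.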

[13] = target: Galactokinase (Homo sapiens) (UniProt P51570); assay: qHTS Validation Assay for Inhibitors of Human Galactokinase (GALK) (AID 493189); further: 0% is about no effect
Outline: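 Compounds were pin-transferred into ATP buffer, then GALK-galactose mix was added (final 5 nM enzyme, 100 uM galactose, 35 uM ATP). After 1 h at room temperature, remaining ATP was measured luminescently.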

[14] = Validation screen for small molecules that induce DNA re-replication in SW480 colon adenocarcinoma cells (AID 504364); further: 0% is about no effect
Outline: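 SW480 cells (250/well) exposed 48 h at 37 C, 5% CO2, then Hoechst-stained 40 min. Nuclear DNA content imaged by fluorescence scanning (405 nm excitation, 500-530 nm emission); re-replication scored as increased nuclei with elevated intensity.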

[15] = target: Peptidyl-prolyl cis-trans isomerase NIMA-interacting 1 (Homo sapiens) (UniProt Q13526); assay: qHTS Validation Assay to Find Inhibitors of Pin1 (AID 504536; active means well fitted inhibition curve with a large enough effect in the polarisation, with a control signal flat, not every such curve was filed as active; the % refers to the polarisation;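 further: 0% = full Pin1 enzyme wells and -100% = no-enzyme wells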)
Outline: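 Fluorescence polarization competition: compounds (titration) displace HiFluor-488-labeled Pin1-1b peptide from Pin1 (0.3 uM final) in pH 7.5 HEPES buffer with DTT, 10 min at room temperature; %Activity normalized to no-enzyme wells, curves fitted.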

[16] = target: Phosphoglycerate kinase, glycosomal (Trypanosoma brucei brucei) (UniProt P07378); assay: qHTS Validation Assay to Find Inhibitors of Phosphoglycerate Kinase (AID 504547);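 further: control wells lack PGK and mark full inhibition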
Chain of Phosphoglycerate kinase, glycosomal (Trypanosoma brucei brucei) (P07378 whole entry, looked up): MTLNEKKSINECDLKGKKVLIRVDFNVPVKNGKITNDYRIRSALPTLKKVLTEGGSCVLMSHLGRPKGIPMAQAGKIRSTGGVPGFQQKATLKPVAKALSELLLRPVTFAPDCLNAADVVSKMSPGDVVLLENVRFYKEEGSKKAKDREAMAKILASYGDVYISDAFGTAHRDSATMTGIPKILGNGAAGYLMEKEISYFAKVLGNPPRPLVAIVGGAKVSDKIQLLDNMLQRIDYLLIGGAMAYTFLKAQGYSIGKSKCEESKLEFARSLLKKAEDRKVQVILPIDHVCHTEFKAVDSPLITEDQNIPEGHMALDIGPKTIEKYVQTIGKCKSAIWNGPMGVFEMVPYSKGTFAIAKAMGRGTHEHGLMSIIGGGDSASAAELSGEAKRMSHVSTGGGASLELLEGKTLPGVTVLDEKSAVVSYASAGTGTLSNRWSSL
Outline: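 PGK activity was coupled to GAPDH (100nM final), which generates the unstable substrate 1,3-bisphosphoglycerate in-well. Reactions ran 60 minutes at room temperature in 100mM TEA pH 7.6, 5mM MgCl2, 0.01% Tween-20, then Kinase-Glo Plus luminescence was read.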

[17] = target: phosphoglycerate mutase (Leishmania major) (UniProt Q4Q090); assay: qHTS Validation Assay to Find Inhibitors of Phosphoglycerate Mutase (AID 504548);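 further: end-point luminescence from Kinase-GloPlus after the PGAM reaction; series mostly up to about 58 µM; on the % scale 0 is the no-effect control and ±100 the full control effect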
Outline: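 Inhibition of L. major PGAM was assessed by Kinase-GloPlus luminescence following a 45-minute room-temperature reaction with enzyme at 1.25nM final.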

[18] = target: Ubiquitin carboxyl-terminal hydrolase 1 (Homo sapiens) (UniProt O94782); assay: Inhibitors of USP1/UAF1: Pilot qHTS (AID 504865);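 further: rhodamine fluorescence freed from ubiquitin-rhodamine substrate followed over time; top concentration of the series differs between compounds; on the % scale 0 is the no-effect control and ±100 the full control effect; nearly all actives have a fitted effect of over 35% in size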
Chain of Ubiquitin carboxyl-terminal hydrolase 1 (Homo sapiens) (O94782 whole entry, looked up): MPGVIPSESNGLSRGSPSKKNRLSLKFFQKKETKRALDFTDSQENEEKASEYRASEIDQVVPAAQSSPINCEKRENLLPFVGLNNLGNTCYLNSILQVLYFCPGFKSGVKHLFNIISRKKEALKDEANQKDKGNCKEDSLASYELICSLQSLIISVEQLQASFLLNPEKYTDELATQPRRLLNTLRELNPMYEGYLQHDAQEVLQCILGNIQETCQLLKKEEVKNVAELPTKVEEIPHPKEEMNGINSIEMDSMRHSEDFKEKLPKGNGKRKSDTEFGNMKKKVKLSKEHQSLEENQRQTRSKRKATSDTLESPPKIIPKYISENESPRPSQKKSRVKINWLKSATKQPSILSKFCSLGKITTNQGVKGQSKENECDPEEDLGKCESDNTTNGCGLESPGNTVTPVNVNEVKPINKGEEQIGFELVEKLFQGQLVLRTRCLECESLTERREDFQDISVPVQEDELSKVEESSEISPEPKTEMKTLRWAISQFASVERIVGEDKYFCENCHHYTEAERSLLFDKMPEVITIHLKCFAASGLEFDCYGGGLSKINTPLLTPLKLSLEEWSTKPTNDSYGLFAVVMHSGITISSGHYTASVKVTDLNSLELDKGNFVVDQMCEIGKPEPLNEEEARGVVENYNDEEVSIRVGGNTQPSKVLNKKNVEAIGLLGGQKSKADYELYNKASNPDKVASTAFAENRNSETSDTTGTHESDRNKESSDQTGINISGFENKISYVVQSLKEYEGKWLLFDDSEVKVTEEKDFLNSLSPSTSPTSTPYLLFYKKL
Outline: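 Kinetic fluorescence assay: 1nM USP1/UAF1, 15 min compound preincubation, then 150nM Ub-Rho; 480/540 nm.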

[19] = qHTS for Inhibitors of ATXN expression: Validation of Cytotoxic Assay (AID 588349); further: on the % scale 0 is the no-effect control and ±100 the full control effect
Outline: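 HEK293 cells treated with titrated compound for 72 hr at 37 degrees C; viability read as intracellular ATP by CellTiter Glo luminescence.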

[20] = qHTS for Inhibitors of ATXN expression: Validation (AID 588378); further: series mostly up to about 57 µM; on the % scale 0 is the no-effect control and ±100 the full control effect; nearly all actives have a fitted effect of over 75% in size
Outline: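 Validation of ATXN2 expression inhibitors uses a cell-based luciferase fusion reporter in HEK293 cells, with 24 h compound exposure and paired viability (fluorescence) and reporter (luminescence) end-point reads.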

CN(C)CCC(c1ccccc1)c1ccccn1 (stereo not drawn)
3.7%: viability change [11]
inactive: Potency [1] | Potency [2] | outcome [3] | outcome [4] | outcome [5] | outcome [6] | Potency [7] | outcome [8] | outcome [9] | activation [10] 1.44% | outcome [11] | outcome [12] | outcome [13] | outcome [14] | outcome [15] | outcome [16] | outcome [17] | Potency [18] | Potency [19] | Potency [20]

CCCCCN(C)CCC(O)(P(=O)(O)O)P(=O)(O)O
-4.22%: viability change [11]
inactive: Potency [1] | Potency [2] | outcome [5] | outcome [6] | Potency [7] | outcome [8] | outcome [9] | outcome [11] | outcome [12] | outcome [15] | outcome [16] | outcome [17] | Potency [18] | Potency [19] | Potency [20]

CCN1CCC[C@H]1CNC(=O)c1cc(S(N)(=O)=O)ccc1OC
-14.1%: viability change [11]
inactive: Potency [1] | Potency [2] | outcome [3] | outcome [4] | outcome [5] | outcome [6] | Potency [7] | outcome [8] | outcome [9] | activation [10] 1% | outcome [11] | outcome [12] | outcome [13] | outcome [14] | outcome [15] | outcome [16] | outcome [17] | Potency [18] | Potency [19] | Potency [20]

CC(=O)CCCCn1c(=O)c2c(ncn2C)n(C)c1=O
inactive: Potency [1] | Potency [2] | outcome [3] | outcome [4] | outcome [5] | outcome [6] | Potency [7] | outcome [8] | activation [10] -2.31% | outcome [11] | outcome [12] | outcome [13] | outcome [14] | outcome [15] | outcome [16] | outcome [17] | Potency [18] | Potency [19] | Potency [20]
-8.24%: viability change [11]

COC(=O)[C@@H]1[C@H]2C[C@H]3c4[nH]c5ccccc5c4CCN3C[C@@H]2CC[C@@H]1O
2.98%: viability change [11]
active: Potency [7] 17.8 µM
inactive: Potency [1] | Potency [2] | outcome [3] | outcome [4] | outcome [5] | outcome [6] | outcome [9] | activation [10] 0.625% | outcome [11] | outcome [12] | outcome [13] | outcome [14] | outcome [15] | outcome [16] | outcome [17] | Potency [18] | Potency [19]

COc1ccccc1N1CCN(CCCNc2cc(=O)n(C)c(=O)n2C)CC1
-8.38%: viability change [11]
inactive: Potency [1] | Potency [2] | outcome [3] | outcome [4] | outcome [5] | outcome [6] | Potency [7] | outcome [8] | outcome [9] | activation [10] -2.81% | outcome [11] | outcome [12] | outcome [13] | outcome [14] | outcome [15] | outcome [16] | outcome [17] | Potency [18] | Potency [19] | Potency [20]
